# Compound activity as filed in PubChem BioAssay.
# KB-3-1 tox = KB-3-1 parental cell cytotoxicity; 1.4% of 400,000 active; Potency, µM (top dose mostly 46.1 µM), most hits filed as cytotoxic; AID 1347075; KB-3-1 viability, CellTiter-Glo ATP luminescence, 72 h; also: potency is read from the fitted curve at half-maximal effect; nearly all actives have a fitted effect of over 60% in size
#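 Cells are dispensed, compounds pinned in, plates held at 37 °C for 72 h, then CellTiter-Glo is added and luminescence read after 10 minutes. Cell line: parental KB-3-1 in phenol-red-free DMEM, 10% FBS.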
# HT1080NT lethal = kills 2HG-producing HT-1080-NT fibrosarcoma cells. HT-1080-NT fibrosarcoma viability, CellTiter-Glo ATP luminescence, 48 h. Potency, µM (doses to about 46.1 µM), inactives show at the highest dose activity, negative = less viability, hits mostly cytotoxic. 1.6% of 360,000 active. AID 686970;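 also: NT is the 2HG producing partner of a matched IDH1 knockdown line; potency is read from the fitted curve at half-maximal effect; 0% = DMSO-treated cells and -100% = media-only wells without cells; nearly all actives have a fitted effect of over 55% in size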
#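 A 48-hour cytotoxicity screen used HT-1080-NT cells plated 2 hours before compound delivery. ATP-based CellTiter-Glo luminescence measured viability, normalized to DMSO and no-cell controls.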
# HT1080 IDH1KD tx = kills HT-1080 cells with IDH1 knockdown | AID 686971 | Potency, µM (series often up to 46.1 µM), inactives show at the top dose activity, negative = toxicity, most hits filed as cytotoxic | 2% of 360,000 active | HT-1080 IDH1 knockdown viability, ATP luminescence, 48 h;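 also: potency is read from the fitted curve at half-maximal effect; 0% = DMSO wells and -100% = cell-free medium wells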
#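 Knockdown cells (IDH1KD HT-1080) received compounds 2 h after plating at 750 cells/well and were kept 48 h at 37 °C in 5% FBS RPMI. A CellTiter-Glo luminescence read gave % activity for curve fitting.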
# IL1B secr inh = inhibitors of inflammasome signaling (IL-1 beta secretion); THP-1 LPS/ATP IL-1B secretion, AlphaLISA, 16 h; hits give low values; 4.7% of 360,000 active; activity change, % at 57.5 µM; AID 743279; in the data active = activity change below about -50%; inconclusive = mostly about -30% to -49%
#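 THP-1 cells pretreated 1 hr with compounds (up to 57.5 uM final), then stimulated with LPS (250 ng/mL final) plus ATP (1.25 mM final); secreted IL-1B measured by AlphaLISA after 16 hr, decreased signal indicating inhibition.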
# KB-V1 cytotox = kills drug-selected multidrug resistant KB-V1 cells; KB-V1 MDR cells viability, CellTiter-Glo, 72 h; Potency, µM (doses to about 46.1 µM), hits mostly cytotoxic; 3.4% of 400,000 active; AID 1347076; also: potency is read from the fitted curve at half-maximal effect; nearly all actives have a fitted effect of over 60% in size
#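 Cytotoxicity via CellTiter-Glo luminescence after 72 h compound exposure at 37 degrees C. Cells: drug-selected KB-V1 line, DMEM phenol-red free plus 10% FBS. Compounds tested at multiple concentrations; normalized data fitted to concentration-effect curves.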
# * hit, by the source's call; i = inactive; ? = inconclusive; · = not tested or not shown; [ ] = another dose, or the depositor's remark. The list is not random: actives were taken first. Their share in the collection is about 8.8%. Unless noted, calls follow the shape of the dose curve; as a rule, active = well fitted curve in the direction sought with a large enough effect; inconclusive = small, poorly fitted or top-dose-only effect, or another doubt; inactive = no such curve, though single readings can be large; an effect the other way counts as inactive or inconclusive. Unless noted, % is scaled to controls: 0 for no effect and ±100 for the full control effect.
SMILES,KB-3-1 tox,HT1080NT lethal,HT1080 IDH1KD tx,IL1B secr inh,KB-V1 cytotox
COc1ccc(-c2cc(NC=O)c3ncc(-c4ccc(OC)c(OC)c4)n3c2)c(OC)c1,0.651µM*,0.0073µM*,0.082µM*,14.9,1.16µM*
CCS(=O)(=O)c1nc(S(=O)(=O)c2ccc(Cl)cc2)c(NCCCN2CCOCC2)s1,i,-11.1%,-1.0%,-51.3*,i
CC(C)C[C@H]1CNC(=S)N1C[C@H]1CCCN1C[C@H](Cc1ccc(O)cc1)N1C[C@H](Cc2ccccc2)N(CC2CCCCCC2)C1=S,?,-26.5%,-18.2%,-18.1,?
CCNc1nc(Oc2ccc(F)cc2)cc(C(F)(F)F)n1,i,-27.8%,-15.5%,-0.1,i
CCOCc1nnc(NC(=O)c2cc(OC)c(OC)cc2[N+](=O)[O-])s1,i,-0.9%,-6.9%,4.9,i
CN(C(=O)c1cccc(NC(=O)Cc2ccc(NC(=O)C3CCCN(C(=O)C4CCCCC4)C3)cc2)c1)C1CCCCC1 (stereo unspecified),i,0.8%,0.3%,34.6,i
NC(=O)c1cccc(-c2coc3c(C(=O)NCCc4ccccc4)cccc23)c1,i,-5.3%,-22.4%,6.0,?
Cc1cc(N2CCN(C)CC2)nc2ccc(NC(=S)NCc3cccs3)cc12,i,18.4µM*,23.1µM*,-77.4*,i
CN1/C(=C\C(=O)C(F)F)C(C)(C)c2ccccc21,i,3.2%,4.8%,19.9,i
CN(C)c1ccc(/C=C/c2cccc[n+]2[O-])cc1,i,18.5%,8.0%,·,i
NCCCC[C@H]1CN=C(N)N1CCC12CC3CC(CC(C3)C1)C2,i,6.2%,2.8%,-54.7*,i
CC(C(=O)NCc1ccccc1)N(Cc1ccccc1Cl)C(=O)c1snc(C(N)=O)c1N (stereo unspecified),i,-13.1%,0.5%,-75.3*,i
O=C(Nc1cccc(C(F)(F)F)c1)c1cc(S(=O)(=O)N2CCCC2)c[nH]1,i,·,·,·,i
Cc1ccc(Nc2nc(N/N=C/c3c[nH]c4ccccc34)nc(N3CCOCC3)n2)cc1,i,?,?,-67.4*,?
COc1ccc(C)c2sc(N(Cc3cccnc3)C(=O)c3cccs3)nc12,i,·,·,·,i
COc1ccc(C2=NN(C(=O)/C=C/c3ccccc3)C(c3ccccc3)C2)c(OC(C)=O)c1 (stereo unspecified),?,-8.7%,?,-6.7,2.91µM*
O=C(C1CCN(S(=O)(=O)N2CCC3(CC2)OCCO3)CC1)N1CCc2ccccc2C1,i,3.3%,-2.9%,29.3,9.2µM*
COCCN(C(=O)COC(=O)/C=C/c1ccc2ccccc2n1)c1c(N)n(Cc2ccccc2)c(=O)[nH]c1=O,?,-28.0%,?,0.0,i
Cc1ccc(NC(=O)Cc2nnc(SCC(=O)c3ccc(Br)cc3)n2C)cc1,i,?,11.2µM*,29.7,i
O=C1CC(Sc2nnnn2C2CCCCC2)C(=O)N1c1ccccc1 (stereo unspecified),i,?,5.01µM*,3.8,i
CCc1ccccc1N1CC(c2nnc(NC(=O)c3ccco3)s2)CC1=O (stereo unspecified),i,·,·,·,i
COc1ccccc1Cn1c(=S)[nH]c2cc(C(=O)N3CCCC(C)C3)ccc2c1=O (stereo unspecified),20.6µM*,-28.1%,?,-26.3,i
CCc1nc2ccc(C(=O)NCCCn3ccnc3)cn2c1N(C)Cc1ccc(OC)cc1,i,10.1%,13.7%,-23.0,i
O=C(c1cccc(F)c1)N1CCN(Cc2c[nH]c3ccccc23)CC1,i,-1.6%,-2.2%,-7.6,i
O=C(Cc1nc2ccccc2[nH]1)c1ccc(Br)cc1,i,0.2%,-6.4%,-60.4*,i
SMILES,KB-3-1 tox,HT1080NT lethal,HT1080 IDH1KD tx,IL1B secr inh,KB-V1 cytotox
COc1cc(-c2ccc3oc(-c4ccsc4)cc(=O)c3c2)cc(OC)c1OC,?,?,?,-58.1*,i
CC(C)C(=O)NC(c1cccc([N+](=O)[O-])c1)c1ccc2cccnc2c1O (stereo unspecified),?,-25.6%,?,84.3,?
COc1cc(S(=O)(=O)NCC(c2ccco2)N2CCCCC2)ccc1NC(C)=O (stereo unspecified),·,-4.2%,3.6%,3.4,·
Cc1onc(-c2c(F)cccc2Cl)c1-c1nnc(-c2ccc(C(F)(F)F)cc2)o1,i,-22.1%,25.9µM*,·,?
Cc1cc(C)n(-c2ccc(C(=O)Nc3ccc(S(=O)(=O)NCc4ccco4)cc3)cc2)n1,?,-21.6%,?,-53.8*,i
Nn1cnc2scc(-c3ccc(Cl)cc3)c2c1=O,i,-6.1%,2.1%,-9.7,i
CCN1CCc2nc3sc(C(=O)N4CCc5ccccc5C4)c(N)c3cc2C1,i,?,-7.9%,-73.1*,?
CN1CCN(c2ccc(S(=O)(=O)N3CCCCC3)cc2NC(=O)COc2cccc(Cl)c2)CC1,?,-5.0%,-2.2%,-52.3*,i
C=CCn1c[n+](CC(=O)c2ccc(Br)s2)c2ccccc21,i,-21.0%,-8.6%,-65.4*,i
COCCCN(C(=O)CCSc1ccc(F)cc1)c1c(N)n(Cc2ccccc2)c(=O)[nH]c1=O,i,2.5%,0.2%,-7.6,i
Cc1cc(=O)cc(C)n1-c1ccc(Br)cc1,i,-0.2%,0.0%,-8.0,i
COc1ccc(C(=O)Nc2cccc(C(=O)N3CCCC3)c2)cc1,i,4.0%,-0.2%,15.2,20.6µM*
C/C(=N\Nc1cc(-c2ccccc2)nc(-c2ccc(Br)cc2)n1)c1cccc(N)c1,i,11.2µM*,17.8µM*,-5.6,14.6µM*
CC(C)(C)n1ncc(Oc2ccccc2[N+](=O)[O-])c(Cl)c1=O,i,-2.3%,-6.0%,0.0,18.4µM*
COc1ccc(/C=N/Nc2nc(Nc3ccccc3)nc(N3CCCCC3)n2)cc1OC,?,-15.3%,-13.1%,-16.5,?
COC(CN(C(=O)CCl)C(C(=O)NC1CCCCC1)c1ccc(C)cc1)OC (stereo unspecified),?,7.6%,7.6%,-92.6*,?
Cc1ccc2[nH]c3c(c2c1)CN(C(=O)CN1CCCc2ccccc21)CC3,i,?,23.1µM*,-10.2,i
CN(C(=O)COC(=O)/C=C/c1ccc2ccccc2n1)c1c(N)n(Cc2ccccc2)c(=O)[nH]c1=O,i,-0.2%,5.8%,-55.5*,i
COc1ccc(NC(=O)Nc2nc(C)cc(C)n2)c(OC)c1,i,-2.1%,-9.6%,?,i
CC(C)(C)OC(=O)[C@H](Cc1ccccc1)NC(=O)c1[nH]cnc1C(=O)Nc1ccc(Cl)cc1,?,?,?,-59.2*,?
